The list is not random: actives were taken first. Their share in the collection is about 6.1%.
D1 potentiator = potentiators of human D1 dopamine receptor. HEK293 TREx D1 cells, calcium flux, dopamine EC20 potentiation. potentiation, % at 10 µM. 360,000 compounds, 0.036% hits; in the data active = potentiation above about 30%
DRD3 antagonist = blocks the human D3 dopamine receptor; 360,000 compounds, 2.5% hits; max response, negative = inhibition, %; AID 652054; P35462; D3R cells, DiscoveRx beta-arrestin luminescence, antagonist mode; stronger effect = lower value; in the data active = max response below about -50%; inconclusive = no clear call, values can overlap the other calls
Target sequence (P35462 whole entry, looked up): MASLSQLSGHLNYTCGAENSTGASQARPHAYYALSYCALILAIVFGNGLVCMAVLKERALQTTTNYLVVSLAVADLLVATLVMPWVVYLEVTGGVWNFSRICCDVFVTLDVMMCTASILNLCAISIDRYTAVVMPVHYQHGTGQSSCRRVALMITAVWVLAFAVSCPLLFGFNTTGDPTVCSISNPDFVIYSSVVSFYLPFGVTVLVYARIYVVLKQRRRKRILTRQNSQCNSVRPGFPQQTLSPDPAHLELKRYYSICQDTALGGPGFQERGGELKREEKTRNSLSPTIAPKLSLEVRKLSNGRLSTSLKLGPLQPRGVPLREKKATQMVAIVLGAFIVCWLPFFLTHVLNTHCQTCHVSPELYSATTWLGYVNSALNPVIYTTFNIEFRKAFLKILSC
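Cells expressing the human receptor were seeded at 1500 cells/well, incubated overnight at 37 degrees C in 5% CO2, then exposed to library compounds with dopamine controls for 90 minutes at 37 degrees C before luminescent detection.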
D1 antag = blocks dopamine activation of the human D1 receptor | HEK293 TREx D1 cells, calcium flux, dopamine EC80; stronger effect = lower value | activity change, negative = inhibition, % at 10 µM | 360,000 compounds, 3.2% hits; in the data active = activity change below about -30%
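Using tetracycline-induced force-coupled D1 Hek293 cells and a calcium dye, signals were followed for 180 s after compound, then for 180 s after EC80 dopamine, to detect inhibitors.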
D1 agonist = agonists of human D1 dopamine receptor; HEK293 T-REx D1 cells, calcium flux, agonist mode; activation, % at 2 µM; 360,000 compounds, 1% hits; P21728; in the data active = activation above about 30%
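Agonism was scored from calcium flux recorded over 180 s (1 read/s) after pintool compound addition, following a 10-cycle baseline. Cells were inducible force-coupled HEK293 TREx D1, plated overnight at 30 C and loaded with no-wash calcium dye.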
D3 ag = agonists of human D3 dopamine receptor | D3R DiscoveRx beta-arrestin cells, luminescence, 90 min | max activation, % | 410,000 compounds, 0.58% hits; in the data active = max activation above about 30%
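Agonist mode: compounds and dopamine controls were applied to plated cells for 90 min at 37 degrees C after an overnight attachment at 1500 cells/well. Luminescent read-out followed 30 - 60 minutes at room temperature with DiscoveRx detection reagent.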
Each line names hits and unclear results; the compound was inactive in the other large screens; ! = a repeat was not active.

COc1ccc(-c2nnc(SCC(=O)N(C)Cc3ccccc3)o2)cc1OC	none (no result: DRD3 antagonist)
Cc1nn(CCC(=O)NCc2ccc(Cl)cc2)c(=O)c2nn(-c3ccccc3)c(C)c12	D3 ag 56.6 (no result: DRD3 antagonist)
COc1ccc(OC2C(=O)N(Cc3ccc(F)cc3)C2c2ccc(OC)c(OC)c2)cc1 (stereo unspecified)	none
O=C(NCc1ccncc1)Nc1cccc([N+](=O)[O-])c1	DRD3 antagonist inconclusive
O=[N+]([O-])c1cccc(/C=N/n2c(-c3cccnc3)n[nH]c2=S)c1	none
COC(=O)Cn1nc(-c2ccc(C)cc2)c2ccccc2c1=O	D1 antag -75
CC(=O)c1cc2c(cc1NS(=O)(=O)c1ccccc1)OCO2	none
COc1ccc(OCC(=O)Nc2cc(-c3nn(C)c(=O)c4ccccc34)ccc2N2CCOCC2)cc1	none
O=C(Nc1nnc(-c2ccncc2)o1)c1ccc2ccccc2c1	none
C=C(C)COc1ccc(-c2[nH]ncc2Oc2ccccc2OC)c(O)c1	DRD3 antagonist inconclusive
CC(=O)Nc1ccc(S(=O)(=O)NNC(=O)COc2ccc(C)cc2)cc1	D1 antag -33.3
COC(=O)c1c(NC(=O)c2nc(SCc3cccc(C)c3)ncc2Cl)sc2c1CCCC2	none (no result: DRD3 antagonist)
Cc1cc(C)cc(NC(=O)N2CCC3(CC2)Oc2ccccc2C(=O)N3Cc2ccccc2F)c1	none (no result: DRD3 antagonist)
COc1ccc(/C=C(\C#N)c2nc(-c3cc(Cl)ccc3OC)cs2)cc1	none (no result: DRD3 antagonist)
Cc1cccc(OCC(=O)N(Cc2ccc(C)o2)C2CCS(=O)(=O)C2)c1 (stereo unspecified)	none
CCOc1ccccc1NC(=O)N1CCc2c(sc3c2CCCC3)C1c1ccccc1 (stereo unspecified)	none (no result: DRD3 antagonist)
CS(=O)(=O)c1cccc(-c2nnc(NC(=O)c3ccc4c(c3)OCCO4)o2)c1	none (no result: DRD3 antagonist)
COc1ccc(C2NC(=O)C(C#N)=C(S)N2c2cccc(C)c2)cc1OC (stereo unspecified)	D1 antag -61
CC(=O)Nc1ccc(S(=O)(=O)N2CCc3ccccc3C2)cc1	D1 antag -33.8
COc1ccc(N2C(=O)c3cccc4cccc(c34)C2=O)cc1	none
COc1ccc(N2CCN(CC(O)COc3c(OC)cccc3OC)CC2)cc1 (stereo unspecified)	none
COC(=O)c1ccccc1NC(=O)CN1CCN(Cc2ccccc2)CC1	none
CCS(=O)(=O)c1ccc(-c2csc(-c3ccc(Cl)cc3)n2)c(Cl)c1Cl	D1 antag -33.1
C=CCn1c(Sc2ncc([N+](=O)[O-])s2)n[nH]c1=O	DRD3 antagonist -80.4
Fc1ccc(-n2cc(-c3ccccc3)c3c(=S)nc[nH]c32)cc1	D1 antag -41
Cc1ccc(C)c(CN2C(=O)CSc3ccc(C(=O)NCc4ccc(F)cc4)cc32)c1	none (no result: DRD3 antagonist)
COc1ccc(Nc2c3c(nc4ccc(NC(=O)/C=C/c5cccc(OC)c5OC)cc24)CCCC3)cc1OC	none (no result: DRD3 antagonist)
OCCNCC(O)CN1c2ccccc2Sc2ccccc21 (stereo unspecified)	DRD3 antagonist inconclusive, D1 antag -31
COC(=O)c1sc(=S)n(-c2cccc(Cl)c2)c1N	D1 antag -34
Cc1ccc(S(=O)(=O)N/N=C/c2ccc(OC3CSC3)cc2)cc1	D1 agonist 61
Cc1ccc(Cl)cc1N1CCN(C(=O)Cn2c(-c3cccs3)cc3cc(F)ccc32)CC1	none (no result: DRD3 antagonist)
CCCCN(C)C(=O)c1oc2ccc(S(=O)(=O)N3CCCCCC3)cc2c1C	DRD3 antagonist -75.1
Cc1ccc(CNC(=O)[C@H]2O[C@@H](n3ccc(N)nc3=O)[C@H](O)[C@@H]2O)o1	DRD3 antagonist -126.3 (no result: D1 potentiator, D1 antag, D1 agonist)
CN(CC(=O)Nc1cc(S(=O)(=O)N2CCCCCC2)ccc1Cl)Cc1ccc2c(c1)OCO2	DRD3 antagonist -54
Cc1ccc2[nH]c(=O)c(N3CCOCC3)c(-c3ccccc3)c2c1	D3 ag 33
O=C(CSc1ccc(-c2ccc(Cl)cc2)nn1)N1CCCc2ccccc21	D1 antag -34
CC(C)NCCCOc1ccc(Cl)cc1Br	DRD3 antagonist -73.0, D1 agonist 47.0

Screening data as filed in PubChem BioAssay.
